# “And” between values parts separate entries of the source, which are not always exact repeats. Identical values can stand only once. Results filed as inconclusive are left out. Values without a mark were called inactive. The source made the active and inactive calls. Calls come from the whole dose curve; as a rule, active = well fitted cell-killing curve with a large enough effect; inconclusive = small, poorly fitted or top-dose-only effect, or effect the other way; inactive = no such curve, though single readings can be large or run the other way.
# Assay: Viability qHTS for spleen associated tyrosine kinase inhibitor (SYKi) naive MV4-11 cells (AID 1963823); note: nearly all actives have a fitted effect of over 40% in size
# Details: MV4-11 AML viability, CellTiter-Glo luminescence, 72 h; series mostly up to 45 µM; viability (% of control): at the top concentration
# Method in brief: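 qHTS, SYK inhibitor-naive MV4-11; 500 cells/well; 72 hr compound exposure, 37 C; CellTiter-Glo added, 10 min RT; luminescence read.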
# Potency is the fitted concentration of half-maximal effect.
Structure (SMILES),Potency,viability (% of control)
Cc1[nH]nc2ncc(C(=O)N3CCC[C@H]3c3ccc(Cl)cc3)cc12,5250 nM (active),–
Cn1c(NC[C@@H](N)Cc2ccccc2)nc(-c2ccncc2)c(-c2ccc3ccccc3c2)c1=O,7420 nM (active),–
O=C(c1ccccc1)c1ccccc1,–,80%
Cc1[nH]c(/C=C2\C(=O)Nc3ccc(S(=O)(=O)N(C)c4cccc(Cl)c4)cc32)c(C)c1C(=O)N1CCN(C)CC1,1.3 µM (active) and 1.32 µM (active),–
CN1[C@@H]2CC[C@H]1CC(NC(=O)n1c(=O)[nH]c3ccccc31)C2 (stereo not given in full),–,85.5%
COc1ccc(S(=O)(=O)N(C(C)=O)c2ccccc2/C=C/c2cc[n+]([O-])cc2)cc1,934 nM (active),–
COc1cc(-c2ccc(=O)[nH]n2)ccc1OC(F)F,–,91.2%
O=C(O)/C=C(\CC(=O)O)C(=O)O,–,78.3%
C[C@]12CC[C@@H]3c4ccc(O)cc4CC[C@H]3[C@@H]1CC[C@@H]2OC(=O)CCC1CCCC1,–,9.32%
CC(C)c1cc(CNc2nc(Nc3cc(C4CC4)[nH]n3)cc(N3CCN(C)CC3)n2)on1,25.9 nM (active),–
O=C1OC(COc2ccccc2[N+](=O)[O-])CC1Cc1ccccc1 (stereo not given),–,71.4%
FC(F)(F)c1ccc(CNc2ccc(Cc3c[nH]c4ncccc34)cn2)cc1,259 nM (active) and 116 nM (active),–
C/C=C/C/C=C/CCC(=O)[C@H]1O[C@H]1C(N)=O,8330 nM (active),–
CC(C)(O)c1ccccc1CC[C@@H](SCC1(CC(=O)O)CC1)c1cccc(/C=C/c2ccc3ccc(Cl)cc3n2)c1,–,85.1%
C[N+]1(C)CCC(=C(c2ccccc2)c2ccccc2)CC1,–,70%
CCN1C(=O)CNc2ncc(-c3ccc(-c4ncn[nH]4)nc3C)nc21,417 nM (active),–
CCN(CC)CCCC(C)Nc1c2ccc(Cl)cc2nc2ccc(OC)cc12 (stereo not given),4.22 µM (active) and 2.82 µM (active),–
C#Cc1ccc(-c2ccccc2F)cc1,–,71.4%
Cn1cc(-c2cc(Oc3cc(F)c(NC(=O)C4(C(=O)Nc5ccccc5)CC4)cc3F)ccn2)cn1,103 nM (active),–
CCn1c(=O)c(-c2ccc(Cl)cc2Cl)cc2cnc(Nc3ccc(N4CCNCC4)c(F)c3)nc21,82 nM (active) and 118 nM (active),–

Structure (SMILES),Potency,viability (% of control)
CN1[C@@H]2CCC[C@H]1CC(NC(=O)c1nn(C)c3ccccc13)C2 (stereo not given in full),–,108%
CNC(=O)[C@H](Cc1c[nH]c2ccccc12)NC(=O)[C@@H](CC(=O)NO)CC(C)C,9340 nM (active),–
C[C@]12C=CC(=O)C=C1[C@@H](F)C[C@@H]1[C@@H]2[C@@H](O)C[C@@]2(C)[C@H]1CC[C@]2(O)C(=O)CO,–,113%
Cc1ccc(S(=O)(=O)Cc2nc(-c3ccc(C(=O)NCc4cccnc4)cc3)oc2C)cc1,11.8 nM (active),–
COc1c2occc2c(OC)c2c(=O)cc(C)oc12,–,111%
O=C(O)Cc1cccc(-c2cc(CCCCCCc3ccc(O[C@H]4O[C@H](CO)[C@@H](O)[C@H](O)[C@@H]4O)c(-c4cccc(CC(=O)O)c4)c3)ccc2O[C@H]2O[C@H](CO)[C@@H](O)[C@H](O)[C@@H]2O)c1,–,99.5% [at 0.588 µM]
Nc1ncnc2c1ncn2[C@@H]1O[C@H](CO)C[C@H]1O,–,81.2%
COCc1c(-c2ccc(NC(=O)Nc3cc(C(F)(F)F)ccc3F)c(F)c2)c2c(N)ncnn2c1CN1CCOCC1,10.5 nM (active),–
CCCCNc1ncc2c(-c3ccc(CN4CCN(C)CC4)cc3)cn(C3CCC(O)CC3)c2n1 (stereo not given),10.5 nM (active),–
CCN1CCN(Cc2ccc(Nc3ncc(F)c(-c4cc(F)c5nc(C)n(C(C)C)c5c4)n3)nc2)CC1,146 nM (active) and 148 nM (active),–
CN1C(CCl)Nc2cc(Cl)c(S(N)(=O)=O)cc2S1(=O)=O (stereo not given),–,98.7%
COc1cccc(Nc2ncnn3ccc(CN4CC[C@@H](N)[C@H](O)C4)c23)c1,41.1 nM (active),–
C=CC(=O)Nc1cc(Nc2nccc(-c3cn(C)c4ccccc34)n2)c(OC)cc1N(C)CCN(C)C,1460 nM (active),–
C=C1C(=O)O[C@H]2C[C@H](C)C(/C=C/C(C)=O)=CC[C@H]12,1180 nM (active),–
CC(C(=O)O)c1ccc(C(=O)c2ccccc2)s1 (stereo not given),–,72.9%
O=C(Nc1ccc2[nH]nc(-c3ccncc3)c2c1)[C@@H]1CCN(CC(=O)N2CCN(c3ccc(-c4ncccn4)cc3)CC2)C1,25.9 nM (active) and 525 nM (active),–
C=CCNc1c(O)cc2c(O)c1C[C@@H](C)C[C@H](OC)[C@H](O)[C@@H](C)/C=C(/C)[C@H](OC(N)=O)[C@@H](OC)/C=C\C=C(\C)C(=O)N2,132 nM (active),–
Oc1cc(O)c2c(c1)O[C@H](c1ccc(O)c(O)c1)[C@H](O)C2,–,61.7%
NCCCC[C@H](N[C@@H](CCc1ccccc1)C(=O)O)C(=O)N1CCC[C@H]1C(=O)O,–,67.8%
CCCC(=O)Nc1ccc(OCC(O)CNC(C)C)c(C(C)=O)c1 (stereo not given),–,77.6%

# Source: PubChem BioAssay (NCATS)
